# Measurements from the supplement of paper PMC3334620.
# The full ranking holds about 33,000 sequences; the median of “E-score (-0.5 to 0.5)” is about -0.04, and the highest 2% start at about 0.36. For the sample, the highest values were picked, then their nearest neighbours and some sequences at random.
# Biological target: T1, Hmlalpha2 (UniProt P0CY09)
# T1 sequence: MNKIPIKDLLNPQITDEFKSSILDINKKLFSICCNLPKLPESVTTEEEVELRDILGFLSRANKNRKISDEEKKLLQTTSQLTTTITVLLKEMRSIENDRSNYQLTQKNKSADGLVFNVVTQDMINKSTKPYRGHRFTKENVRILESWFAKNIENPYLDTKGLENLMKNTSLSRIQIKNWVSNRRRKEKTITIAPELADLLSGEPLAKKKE
# Experiment: PBM E-score (8-mer binding enrichment) (E-score (-0.5 to 0.5)); higher = stronger / more preferred TF binding
# Settings: protein concentration: 200 nM; construct: GST-full length
# Method in brief: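 Each ungapped eight-base word and its reverse complement, pooled, received an E-score from the Universal PBM Analysis Suite. Underlying scans, normalised with masliner, recorded fluorescent anti-GST bound to GST-tagged yeast transcription factors. These were applied at about 100-200 nM to universal all-10-mer Agilent arrays double-stranded by primer extension.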
row,Sequence,PBM E-score
1,CTGTTTCC,-0.11
2,ATTTACAG,0.269
3,ACACTTGA,-0.0396
4,ATGATGTA,0.358
5,GCTGAAGC,-0.14
6,ACTTTAGA,-0.0293
7,ATGTTAAA,0.473
8,TGCGTAAA,0.441
9,AGTGTTTA,0.299
10,ACTATGTA,0.444
11,ACACGGAA,0.376
12,AATACAAC,0.315
13,AATGTTAC,0.269
14,ACATGGCC,0.417
15,GAACAAGA,0.139
16,AGCATTGC,0.0222
17,AATGTCAA,0.182
18,AAGGGTGC,-0.233
19,ACGTTAAA,0.362
20,GAGTAGAC,-0.0398
21,ACGTCCTC,-0.162
22,ACTGTAAA,0.222
23,AGCAACAC,0.26
24,CGCGTGTC,0.262
25,ACATACAA,0.325

row,Sequence,PBM E-score
1,CCCATGTA,0.447
2,TCACGTAA,0.393
3,ATTTGTAA,0.344
4,ACATGTAG,0.459
5,AACACGGT,0.402
6,TGGTGACA,0.087
7,ATATTCTA,0.169
8,CTCCTAAG,-0.115
9,ACGTGTAA,0.482
10,ACCTAAAC,0.098
11,CCCGATTC,-0.0455
12,ACACACAT,0.379
13,CATGAGGC,-0.166
14,TATTTAAA,0.207
15,CAAAATTC,0.15
16,ACATTACG,0.336
17,TCCGCCGA,-0.0873
18,CGATGGAC,0.0281
19,CACCTCAC,0.0105
20,CTCAACAA,0.302
21,ACTAAGTC,-0.157
22,CGTGTAGC,0.344
23,GTTGTAAA,0.385
24,GGCGTGAA,-0.0431
25,CAGTGTAC,0.154

row,Sequence,PBM E-score
1,GGCTTAAA,-0.0594
2,AGGGGTTG,-0.253
3,ACGTAGAG,0.224
4,CATCAAGC,-0.116
5,ACCGCTGG,-0.228
6,CAACAAGA,0.225
7,TTGTCAAA,0.262
8,GCTTAACC,-0.00807
9,ACGGTCCC,-0.356
10,CGCGCACA,0.133
11,CGATGATA,0.0847
12,CCATGTCA,0.333
13,AATGTAGG,0.0581
14,ACACAACC,0.305
15,TGCTTACA,0.305
16,ATCAACAG,0.136
17,AAACATAT,0.311
18,CATGTAGG,0.407
19,AACATAAA,0.28
20,GGATCCAA,-0.0601
21,TCCAAGCA,-0.164
22,CACACGAG,0.152
23,GAGGATCA,-0.143
24,CTATGTGA,0.172
25,AATGTTAA,0.364

row,Sequence,PBM E-score
1,TGTTTAAA,0.34
2,CGCGTAAA,0.454
3,ATTCTACA,0.371
4,AACATGCC,0.388
5,GGTTAACA,0.412
6,CTCTACAG,0.0676
7,AGGTATGG,-0.317
8,AGCACTGC,-0.17
9,ACACCGCG,0.15
10,GAATAACC,-0.0464
11,AATTTACA,0.431
12,CCACGACC,-0.0888
13,ATGTCGGA,0.0661
14,CCCAATCC,-0.281
15,ACCATGTC,0.296
16,CCGATGTA,0.155
17,CCAGTAGC,-0.157
18,CCTTCACA,0.0306
19,TGTTAAAA,0.43
20,TACAAGGA,0.291
21,ACACGTGA,0.318
22,CGGTAATA,-0.00682
23,ATTATAGA,0.0519
24,AGCACGAT,0.147
25,GGCGTAAA,0.217

row,Sequence,PBM E-score
1,AACATACG,0.363
2,ATTAAGTC,0.189
3,ACGGGGGG,-0.22
4,CTTTCTGA,0.0509
5,AGATGTTC,0.0875
6,CTGGAAAG,-0.217
7,GCGTAAGC,0.183
8,CATGTTAC,0.41
9,ATGTAGTA,0.391
10,CATACCCG,-0.117
11,GACGCGGA,0.0365
12,ACTTTCGG,-0.0932
13,ATGTTGAA,0.395
14,ATAACACA,0.439
15,ACGCGTAT,0.357
16,TATCTAAA,0.141
17,AACTCACT,0.0592
18,CCGCAGTA,-0.0882
19,CTATACAC,0.213
20,GTCGTGGA,-0.154
21,GTTGTTAA,0.359
22,GTTATGTA,0.419
23,AATGTAGA,0.301
24,ATAGATTA,0.151
25,ATTGTGTA,0.42

row,Sequence,PBM E-score
1,GATGAGCC,-0.213
2,AGAGATAG,-0.0703
3,CAAACACG,0.314
4,CACATGAG,0.0365
5,ACTTGTGA,0.148
6,TTACACAA,0.478
7,AATACTCA,0.18
8,ACCGTGAT,-0.0701
9,ACACGCTA,0.414
10,CGAGGGTA,-0.233
11,AATGTTAG,0.185
12,AGCACGCT,0.00597
13,AAATAACA,0.316
14,GAGAATAC,0.242
15,CCTTGCCC,-0.198
16,ACCATGTG,0.188
17,CATGTGTC,0.152
18,TGTAGGAA,0.226
19,CATTACGA,0.214
20,ACATAACC,0.222
21,GATTACCC,0.109
22,CACATGCA,0.234
23,ACCCGAGA,-0.255
24,GCCTGCCA,-0.0217
25,CCATATTA,0.063

row,Sequence,PBM E-score
1,ACGACATG,0.382
2,GTACATAC,0.362
3,TCCAACAA,0.264
4,AACACATA,0.39
5,ACATATTG,0.142
6,CACAACAC,0.306
7,AACTTCAC,0.121
8,GTCAACAC,0.358
9,AGATTGTG,0.0599
10,GTATTAAA,0.307
11,CGGTAAAG,0.00317
12,ACGCTATA,0.0242
13,ATAAACAT,0.383
14,CAGCATCC,-0.176
15,ATTTGCGA,0.0385
16,ATCAACCC,0.144
17,AACGTGTC,0.263
18,AATATTAG,0.0923
19,CTAATACA,0.342
20,GTTCTGCA,0.104
21,CGGTGCGA,-0.141
22,GCGTGGTA,0.0607
23,CACCGACG,0.00164
24,ATCTTCTA,-0.0325
25,ATACTATC,0.0717

row,Sequence,PBM E-score
1,ACATGGAA,0.317
2,GAATGTTA,0.287
3,CGTAGAAA,0.31
4,ACAACAAA,0.284
5,CAAAGGAG,-0.0938
6,ATACGCAA,0.347
7,CACACGCG,0.264
8,CAAAACAG,0.124
9,CGTAAGTC,0.0646
10,CGTGTTAC,0.41
11,TGTATACA,0.428
12,ACGTTAAG,0.255
13,ACTAACGG,-0.168
14,CTTAACCC,-0.0467
15,GATGTGTA,0.38
16,TATCGTCA,-0.00037
17,TCATTACA,0.439
18,CAACACTA,0.169
19,ACACGTCA,0.317
20,ATATTACA,0.439
21,CAGTCCCG,-0.196
22,GTACGAAC,0.152
23,GACAGGCC,-0.143
24,CTCGCGTA,0.22
25,CGCTTACA,0.287

row,Sequence,PBM E-score
1,GATTTAGA,-0.00065
2,AAACGTAT,0.278
3,ATCACGCG,0.144
4,CATGTTTC,0.333
5,GATTAACC,-0.108
6,ACTCGACA,0.203
7,GGTACAAA,0.138
8,ACCGTGTA,0.473
9,ATGTTAAG,0.445
10,CGTTAAAA,0.272
11,AACACGTC,0.377
12,AGGAAGAC,-0.0908
13,GTTAAAAA,0.369
14,CCCTAACG,-0.0128
15,ACAACAGG,0.155
16,CGTCCTTC,-0.152
17,GAAGCTAA,-0.0677
18,ACTGCCTC,-0.0994
19,ACATAACA,0.434
20,AAACCACC,-0.166
